Measurements: PubChem BioAssay (NCATS)
Inconclusive results are not listed. The source made the active and inactive calls. Calls follow the shape of the full dose curve.

assay: qHTS Assay for Lipid Storage Modulators (AID 1519); details: Drosophila S3 cells, BODIPY lipid droplet/cell ratio, laser cytometry; at 57.5 µM (top of the series); cells loaded with oleic acid
How it was run: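 Cells seeded at 5,000 per well were treated with compounds over a concentration series and loaded with oleic acid (400 uM, as added). Lipid droplet fluorescence (488 nm excitation, 500-530 nm channel) was read by laser-scanning cytometry and normalized to 20 uM Triacsin C.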
% is scaled to controls: 0 for no effect and ±100 for the full control effect.

Activity change, negative = inhibition, inactive:
N#Cc1cccc(-c2nc3cnc(N4CCOCC4)nc3n(C3CC3)c2=O)c1 -2.2%
CCNc1ncc2nc(-c3cc(F)cc(F)c3)c(=O)n(C)c2n1 -1.81%
CC(=O)NCCNc1ccnc(-c2ccccc2C(F)(F)F)n1 4.45%
CCNc1ncc2nc(-c3cc(F)cc(F)c3)c(=O)n(C[C@H]3CCCO3)c2n1 6.72%
COc1cccc(-c2cncnc2N(C)Cc2ccco2)c1 6.72%
COc1ccccc1-c1ccc2ncnc(NC3CCNCC3)c2c1 4.79%
O=c1cnc2cnc(N3CCOCC3)nc2n1C1CC1 1.43%
CCNc1ncc2nc(C)c(=O)n(-c3ccc(OC)cc3)c2n1 4.59%
CCNc1ncc2nc(C)c(=O)n(Cc3cccs3)c2n1 6.19%
Cn1c(=O)c(-c2cccs2)nc2cncnc21 2.77%
CN(C)c1ncc2ncc(=O)n(C3CC3)c2n1 7.21%
CCNc1ncc2nc(C)c(=O)n(Cc3ccc(F)cc3)c2n1 3.29%
CN(C)C(=O)c1ccc(-c2nc(NC3CCNCC3)c3ccccc3n2)cc1 4.99%
COc1ccccc1CNc1ncncc1-c1cccnc1 3.76%
COc1cccc(Nc2ncc3nc(C)c(=O)n(C)c3n2)c1 -0.403%
Cc1cnc(CNc2ncncc2-c2cccc(C#N)c2)cn1 8.03%
Cc1nc2cnc(Nc3ccccc3)nc2n(C2CC2)c1=O -15.4%
CCNc1ncc2nc(C)c(=O)n(C3CC3)c2n1 -1.33%
CCNc1ncc2nc(-c3cn(C)c4ccccc34)c(=O)n(-c3ccc(OC)cc3)c2n1 5.38%
CN(C)C(=O)c1ccc(-c2cncnc2N2CCNCC2)cc1 5.34%
Cc1noc(C)c1-c1ccc2ncnc(NC3CCNCC3)c2c1 2.83%
CCNc1ncc2nc(C)c(=O)n(C)c2n1 2.6%
COc1ccc(CNc2ncncc2-c2cccnc2)c(OC)c1 4.88%
COc1ccc(-n2c(=O)cnc3cnc(N4CCOCC4)nc32)cc1 6.91%
Fc1ccc(Nc2ncncc2-c2ccoc2)cc1 4.26%
Cn1c(=O)cnc2cnc(OCc3ccccc3)nc21 9.09%
COc1cccc(Nc2ncc3nc(C)c(=O)n(CCc4ccccc4)c3n2)c1 -2.06%
COc1ccc2[nH]cc(CCNc3ncncc3-c3c(C)noc3C)c2c1 7.61%
Cc1noc(C)c1-c1cc(Nc2ccccc2)ncn1 4.92%
COc1ccc(Oc2ncc3ncc(=O)n(C)c3n2)cc1 5.63%
COCCNc1cc(-c2ccccc2C)ncn1 6.88%
CS(=O)(=O)Nc1cccc(-c2cncnc2Nc2ccc(F)cc2)c1 8.07%
c1ccc2c(NC3CCNCC3)nc(-c3ccoc3)nc2c1 0.038%
c1csc(CNc2cc(-c3ccoc3)ncn2)c1 5.83%
COc1ccc(CNc2cc(-c3ccoc3)ncn2)c(OC)c1 8.38%
O=c1cnc2cnc(Nc3ccccc3)nc2n1Cc1ccc(F)cc1 6.15%
Fc1ccc(Nc2ccnc(-c3ccoc3)n2)cc1 8.99%
COc1ccccc1-c1cc(NCc2ccccc2)ncn1 2.28%
N#Cc1cccc(-c2cncnc2NCc2cccs2)c1 6.17%
CNc1cc(-c2c(C)noc2C)ncn1 4.96%
